Where “and” joins values, the source holds several entries; their conditions need not be identical. Identical values can stand only once. The whole screen tested about 16,000 compounds, of which about 2,600 (16%) were called active. Inconclusive results (about 20%) are left out. Calls follow the shape of the dose curve; as a rule, active = well fitted curve in the direction sought with a large enough effect; inconclusive = small, poorly fitted or top-dose-only effect, or effect the other way; inactive = no such curve, though single readings can be large or run the other way. The list is a sample of the results.
Molecular target: Cytochrome P450 2D6 (Homo sapiens) (UniProt P10635)
Sequence (P10635 whole entry, looked up): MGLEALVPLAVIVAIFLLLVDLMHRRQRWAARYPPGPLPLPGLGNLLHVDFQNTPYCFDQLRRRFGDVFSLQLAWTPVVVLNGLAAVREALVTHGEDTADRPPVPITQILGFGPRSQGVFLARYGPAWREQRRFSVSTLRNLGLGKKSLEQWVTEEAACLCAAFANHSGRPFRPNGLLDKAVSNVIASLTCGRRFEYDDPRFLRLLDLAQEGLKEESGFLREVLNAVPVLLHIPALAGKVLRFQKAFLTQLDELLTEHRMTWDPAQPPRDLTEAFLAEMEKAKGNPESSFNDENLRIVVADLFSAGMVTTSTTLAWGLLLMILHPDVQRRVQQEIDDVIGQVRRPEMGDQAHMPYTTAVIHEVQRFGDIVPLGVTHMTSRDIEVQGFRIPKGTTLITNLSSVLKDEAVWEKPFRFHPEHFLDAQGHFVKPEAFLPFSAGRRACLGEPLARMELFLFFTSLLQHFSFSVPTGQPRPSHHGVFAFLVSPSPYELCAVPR
Test: Cytochrome panel assay with activity outcomes
Conditions: recombinant CYP, pro-luciferin dealkylation, luminescence, p450-cyp2d6; series mostly up to 57.1 µM; activity, negative = inhibition: at the top concentration
% is scaled to controls: 0 for no effect and ±100 for the full control effect.

activity, negative = inhibition, inactive:
O=C(NCCOC12CC3CC(CC(C3)C1)C2)c1cccc(Br)c1 -72.8%
COc1ccc(Oc2ncc3nc(-c4ccc(F)cc4)c(=O)n(Cc4cccs4)c3n2)cc1 -1.7%
CCCCCCc1nc2ccccc2c(=O)n1NC(=O)c1c(O)c2c(n(CC(C)C)c1=O)CCCC2 22.7%
COc1cccc(/C(O)=C2/C(=O)C(=O)N(Cc3cccnc3)C2c2ccco2)c1 (stereo not drawn) 1.15%
Cc1cccc(C(=O)O/N=C(\N)c2cccc([N+](=O)[O-])c2)c1 1.21%
Cc1ccc(C(=O)N/N=C/c2nc3ccccc3n2C)cc1 -3%
COc1ccc(-c2nc3cnc(N4CCN(C)CC4)nc3n(Cc3cccs3)c2=O)cc1 4.42%
c1ccc(C2=NN[C@@H]3c4ccccc4-c4ccccc4N3C2)cc1 -17.6% [at 11.4 µM]
Cc1c(N(C)CS(=O)(=O)O)c(=O)n(-c2ccccc2)n1C 10.2% [at 25.6 µM]
C/C(CCC(=O)OC[C@@H]1O[C@H](C#Cc2ccccc2)C=C[C@@H]1Oc1ccc(C)cc1)=N/OC[C@@H](O)COCc1ccco1 5.64% [at 11.4 µM]
COc1ccc(N(CC(=O)NN=C2CCCC2)S(=O)(=O)c2ccccc2)cc1 -23.6%
COc1ccc(/C=C/C(=O)NCc2cn(C)nc2C)cc1COc1ccc(Br)cc1 -13.3%
O=C(CSc1ncnc2nc[nH]c12)c1ccccc1 -6.92% [at 11.4 µM]
Cc1noc(C)c1-c1cc(Nc2ccccc2)ncn1 -1.67%
COC(=O)N1CCC2(CC1)CCN(c1ccncc1)CC2 3.16%
CCNC(=S)NNC(=O)c1cc(C2CC2)nc2ccccc12 -6.71%
CC(=O)Nc1ccc(Cc2ccc3[nH]c(=O)cc(C)c3c2)cc1 2.4% [at 11.4 µM]
Brc1ccc(/C=C/C=N/Nc2nc3ccccc3s2)cc1 15.1%
O=C(O)[C@@H](Cc1c[nH]c2ccccc12)C(=O)NO 4.35% [at 11.4 µM]
COc1ccc(CNC(=O)c2csc(Cc3ccc(OC)cc3)n2)cc1 -26.3%
NC(=O)c1ccc(C2SCC(=O)N2Cc2ccccc2)cc1 (stereo not drawn) 0.406%
O=C(NCc1ccco1)c1ccccc1NS(=O)(=O)c1ccc(Br)s1 -22.3%
Cc1sc2nc(SCc3nc(-c4cccs4)no3)n(-c3ccccc3)c(=O)c2c1C 17.3%
COc1ccc(NC(=O)CSc2nncn2C)c([N+](=O)[O-])c1 -8.81%
CC1=CC(C)(C)N(C)C(=O)N1c1ccc(Cl)cc1 -5.24%
COc1ccccc1-c1c(C(F)(F)F)oc2cc(OC(=O)c3cccc([N+](=O)[O-])c3C)ccc2c1=O 20.9%
CS(=O)(=O)N1CCC[C@@]2(CCN(C(=O)Nc3cccc(C#N)c3)C2)C1 3.58%
Cc1cccnc1NC(=O)C12CCC(C)(C(=O)O1)C2(C)C (stereo not drawn) 6.8%
COc1cccc(Nc2ncc3nc(-c4ccccc4)c(=O)n(C)c3n2)c1 -5.78%
O=C1[C@H]2[C@H]3[C@H](O)[C@H](O)C/C(=N/OC[C@@H](O)COCc4ccco4)[C@@H]3CC[C@@H]2C(=O)N1C[C@@H]1CCCO1 3.77% [at 11.4 µM]
CCC(=O)NNC(=O)CCC(=O)Nc1ccccc1 18%
Cc1ccc(C(=O)N/C(=C/C=C/c2ccccc2)C(=O)NCc2ccco2)cc1 7.67%
CO[C@@H]1COC(=O)C/C=C\[C@@H](C)[C@H](OC)COC(=O)[C@H](COCc2ccccc2)NC(=O)C/C=C\[C@H]1C -2.59% [at 11.4 µM]
O=c1oc2cc(Oc3ccc(C(F)(F)F)cc3[N+](=O)[O-])ccc2c2c1CCCC2 20.1%
CN1C(C(=O)Nc2ccccn2)=C(O)c2sccc2S1(=O)=O 13.5% [at 25.6 µM]
CS(=O)(=O)Nc1ccc(C(=O)N2CCN(c3ccccc3)CC2)cc1 -5.62%
CCCNC(=O)OC[C@H]1O[C@@H](CCO/N=C2/[C@H]3O[C@@H]3[C@@H](O)[C@H]3[C@H]2CCn2c(=O)n(-c4ccccc4)c(=O)n23)C=C[C@@H]1Oc1ccc(OC)cc1 10.6% [at 11.4 µM]
Cc1ccc(C)c(-n2c(Cc3cc(=O)[nH]c(=O)[nH]3)nnc2SCC(=O)NCC2CCCO2)c1 (stereo not drawn) 5.39%
COC(=O)CSc1ccc(C#N)c(SCC(=O)OC)c1 -2.77%
Cc1ccc(C(=O)c2cn(-c3ccc(F)c(Cl)c3)nn2)cc1 6.95%
CC(C)c1ccc(/C(C(=O)O)=C(\O)C(=O)O)cc1 0.432% [at 11.4 µM]
CCOc1cc(CC(=O)N[C@@H](CC(C)C)c2ccccc2N2CCCCC2)ccc1C(=O)O 6.36% [at 25.6 µM]
O=C(O)C(Cc1cccs1)C(=O)O 21.5% [at 11.4 µM]
Cc1cc2c(=O)[nH]c(N)nc2nc1C 14.7% [at 11.4 µM]
COC(=O)c1sccc1NC(=O)CSc1ccccc1NS(=O)(=O)c1ccc(Cl)cc1 -0.426%
CCCOC(=O)c1c(NC(=O)/C=C/c2cnn(C)c2C)sc(C(=O)OCC)c1C 9.96%
C/C(Cl)=C\Cn1c(N2CCCC2)nc2c1c(=O)[nH]c(=O)n2C -1.19%
COc1cc(-c2ccc(=O)[nH]n2)ccc1OC(F)F 4.03%
C=CCNC(=O)c1csc(-c2ccccc2)n1 17.1%
CCc1ccc(-c2cc(C(=O)NCc3ccco3)c3ccccc3n2)s1 -21.5%

AC50, active:
O=C(Nc1ccc(F)cc1)c1ccc(-n2ccnc2)nc1 0.178 µM
CCCC(C(=O)OCCN(CC)CC)(c1ccccc1)c1ccccc1 63.1 nM and 15.8 nM
Cc1ccc2nc(-c3ccccc3)cc(C(=O)NCCCn3ccnc3)c2c1 5.01 µM
Cc1ccccc1-c1ccc2ncnc(N(C)C)c2c1 20 µM
O=C(c1cc(C(F)(F)F)cc(C(F)(F)F)c1)N1CCC[C@@]2(CCN(Cc3ccccc3)C2)C1 10 µM
CCN(CC(=O)NCc1cccs1)S(=O)(=O)c1ccc(C(C)C)cc1 3.55 µM
COc1ccccc1CNc1nc(-c2ccccc2CN(C)C)nc2ccccc12 10 µM
c1cncc(CNc2nc(-c3ccoc3)nc3ccccc23)c1 5.01 µM
Cc1ccc(NC(=O)CSCC(=O)Nc2ccc(N3CCOCC3)c(Cl)c2)cc1 14.1 µM
CCC1CCCCN1CCn1c(=S)[nH]c2cc(OC)c(OC)cc2c1=O (stereo not drawn) 0.178 µM
CCN(CC)CCOC(=O)C(c1ccccc1)c1ccccc1 5.01 µM
c1ccc2c(Nc3ccncc3)nc(-c3ccc4c(c3)OCO4)nc2c1 20 µM

AC50, inactive:
O=C(Nc1ccccc1N1CCOCC1)c1ccccc1[N+](=O)[O-]

From PubChem BioAssay AID1851 (National Center for Advancing Translational Sciences (NCATS), 2009)
